ABHD5 PLIN5 PPI – blocks binding of human ABHD5 to perilipin-5; Q00G26+Q8WTS1; Split G. princeps luciferase complementation, luminescence, 4 h; inhibition, % at 4 µM; 360,000 tested, 0.78% active; AID 602281;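 active means inhibition above the mean inhibition across every tested compound plus 3 SD, cut at about 22% in these data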;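 further: 0% = DMSO only wells and the 100% control is not disclosed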
PRMT1 inh – blocks human protein arginine methyltransferase 1; Q99873; recombinant PRMT1, activity-based probe fluorescence polarization; inhibition, % at 2.79 µM; 370,000 tested, 1.3% active; AID 652257;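 active means inhibition above about 21% made by adding two undisclosed values, limit read from the data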
TLR9-MyD88 inh – inhibitors of human TLR9-MyD88 binding | Q9NR96+Q99836 | CHO BLA complementation TLR9-MyD88, CCF4 FRET ratio | inhibition, % at 4.98 µM | 340,000 tested, 0.21% active | AID 504734;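 active means inhibition above the mean over all tested compounds plus 3 SD, cut at about 21% in these data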;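 further: 0% = DMSO only wells and 100% = clavulanate BLA inhibitor control wells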
NOD2 RIPK2 PPI – NOD2-RIPK2 protein interaction inhibition | O43353 | CHO BLA complementation NOD2-RIPK2, CCF4 ratio | inhibition, % at 4.98 µM | 360,000 tested, 0.38% active | AID 624267; in the data active means inhibition above about 21%;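 further: 0% = vehicle only and 100% = reference blocker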
Target sequence (O43353 whole entry, looked up): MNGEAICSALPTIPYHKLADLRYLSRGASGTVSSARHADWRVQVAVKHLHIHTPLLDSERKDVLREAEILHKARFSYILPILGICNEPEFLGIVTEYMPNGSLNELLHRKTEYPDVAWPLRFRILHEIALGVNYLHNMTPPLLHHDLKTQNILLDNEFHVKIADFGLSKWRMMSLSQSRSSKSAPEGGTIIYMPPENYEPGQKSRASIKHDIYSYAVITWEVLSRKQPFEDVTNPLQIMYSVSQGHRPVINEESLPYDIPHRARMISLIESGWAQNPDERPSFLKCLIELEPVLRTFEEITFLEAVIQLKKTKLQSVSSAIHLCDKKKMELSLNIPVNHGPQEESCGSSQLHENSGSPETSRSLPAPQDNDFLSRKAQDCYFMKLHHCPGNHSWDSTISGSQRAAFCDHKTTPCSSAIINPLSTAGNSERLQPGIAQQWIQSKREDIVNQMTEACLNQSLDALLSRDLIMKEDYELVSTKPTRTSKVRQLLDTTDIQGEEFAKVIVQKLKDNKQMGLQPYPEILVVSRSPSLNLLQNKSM
TLR4 MyD88 comp – TLR4-MyD88 interaction inhibition in cells; O00206+Q99836; HeLa CL3-4 TLR4/MyD88 BLA complementation, FRET ratio; inhibition, % at 8.4 µM; 200,000 tested, 0.18% active; AID 861; in the data active means inhibition above about 25%;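 further: 0% = vehicle and 100% = reference inhibitor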
Exocytosis inh – lytic granule exocytosis inhibition; TALL-104 LAMP-1 surface exposure, flow cytometry; cells stimulated with thapsigargin and PMA; inhibition, % at 10 µM; 360,000 tested, 0.66% active;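 active means inhibition above about 55%, limit read from the data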
Exocytosis CP01 – lytic granule exocytosis inhibition | AID 651954 | TALL-104 cells, LAMP-1 externalization, flow cytometry; stimulated with PMA plus thapsigargin | shares compounds with Exocytosis inh | 1,500 tested, 11% active | inhibition, % at 10 µM; in the data active means inhibition above about 60%;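 further: 0% = stimulated vehicle wells and 100% = unstimulated wells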
* hit, by the source's call; . = no result given. In the library only some 2.6% were active in any assay of this set; here they are far more common.

SMILES | ABHD5 PLIN5 PPI | PRMT1 inh | TLR9-MyD88 inh | NOD2 RIPK2 PPI | TLR4 MyD88 comp | Exocytosis inh | Exocytosis CP01
C[C@@H]1CN([C@@H](C)CO)C(=O)c2cc(NC(=O)Nc3ccc4c(c3)OCO4)ccc2O[C@H]1CN(C)S(=O)(=O)c1cn(C)cn1 | 0.0 | 0.1 | -12.6 | -7.7 | . | 63.6* | -14.4
C[C@H]1CN(C(=O)OC(C)(C)C)CCN1c1ccc(N2CC[C@H](O)C2)c(C#N)c1 | . | -1.2 | . | . | . | . | .
COc1ccc2nc3cc(Cl)ccc3c(Nc3ccc(O)c(CN4CCN(C)CC4)c3)c2c1 | 5.9 | 5.5 | 8.7 | 9.3 | . | 66.1* | 75.0*
O=S1(=O)CCC(N(N=Cc2ccco2)c2ccccc2)C1 (stereo not given) | . | 7.4 | . | . | . | . | .
CCNC(=O)/C=C1\NC(C)(C)Cc2c1ccc1ccccc21 | 0.1 | 9.2 | 2.1 | 5.0 | 1.7 | 4.8 | .
CC(=O)Nc1ccc(Nc2nc(-c3c(C)nc4ccccn34)cs2)cc1 | -13.4 | -3.2 | . | -7.1 | . | 75.2* | -3.8
COc1cc2c(cc1NC(=O)CSc1nnc(COc3ccc(Cl)cc3)n1C)oc1ccccc12 | -5.5 | 0.3 | 2.1 | 3.4 | 16.2 | 60.3* | 22.4
CN(C)c1ccc(CN(C(=O)/C=C/c2ccco2)C2CCS(=O)(=O)C2)cc1 (stereo not given) | 4.4 | 3.5 | . | -15.7 | . | -4.4 | .
COc1ccc(/C=C(/NC(=O)c2ccccc2Cl)C(=O)O)cc1 | -2.5 | 1.3 | -1.7 | -10.4 | -8.2 | 2.6 | .
O=C(CC(C(=O)O)c1ccc(F)cc1)c1ccc(Cl)cc1 (stereo not given) | 4.3 | 0.9 | -3.2 | -1.9 | . | -11.1 | .
CCOC(=O)c1nnc(-c2ccccc2)nc1Sc1ccccc1Cl | 1.4 | -2.8 | -6.3 | 0.4 | 6.0 | 101.5* | 75.6*
Cc1ccnc(Nc2nc(-c3ccc(O)c(O)c3)cs2)c1 | -0.2 | 2.5 | -16.8 | 1.0 | . | 71.8* | -12.4
COC(=O)c1cc(=O)nc(NN=Cc2ccccc2O)s1 | . | -4.2 | . | . | . | . | .
C=CCOC(=O)C(=O)/C=C/c1csc2ccccc12 | 14.0 | 4.6 | -1.1 | -3.3 | 6.1 | -3.1 | .
CCOC(=O)c1cc(-c2cccc([N+](=O)[O-])c2)on1 | 3.8 | 0.6 | 3.0 | -16.5 | -4.5 | 66.0* | -8.6
CC(C)(C)NC(=O)CN1C(=O)NC(c2ccccc2)(c2ccccc2)C1=O | -1.9 | 1.7 | -14.8 | 4.1 | . | 84.7* | -4.5
CC(C)(C)c1csc(NC(=O)c2ccccc2O)n1 | -4.4 | -2.9 | 2.0 | -4.0 | . | 11.7 | .
CCCCN(CCCC)c1nc(-c2ccncc2)nc2ccccc12 | 5.6 | -6.3 | -5.0 | -7.3 | . | 92.8* | 68.2*
COC(=O)CNC(c1ccccc1)c1cc(Br)ccc1NC(=O)CCN1CCOCC1 (stereo not given) | 18.0 | 18.6 | -0.2 | -7.9 | 4.7 | 77.5* | -4.8
N=C1N(C(=O)OCc2ccccc2)/C(=C\C2=CCCCC2)C(Cc2ccccc2)N1Cc1ccccc1 (stereo not given) | . | 0.8 | . | . | . | . | .
C=CCSc1nc2c(C(=O)OCC)nnn2c2ccccc12 | 9.6 | 8.9 | 8.2 | -14.5 | . | 80.9* | 0.0
Cc1onc(-c2ccccc2)c1C(=O)OCCOc1ccccc1F | 5.5 | -8.5 | 3.7 | -1.5 | . | 80.4* | -9.7
O=C(CSc1nnc(-c2ccccn2)n1-c1ccccc1)c1ccc2c(c1)OCO2 | . | -1.3 | . | . | . | . | .
Cc1ccc2c(CN(C)Cc3ccc(Cl)cc3Cl)cc(=O)oc2c1 | -2.1 | 6.6 | -13.3 | 6.5 | . | 66.6* | -9.4
CCOC(=O)C1(CCOc2ccccc2)CCN(Cc2ccccc2O)CC1 | 6.9 | -1.5 | 5.8 | 2.1 | . | 56.4* | -13.2
O=C(CN1C(=O)C(=O)c2ccccc21)c1ccc(Cl)cc1 | -4.3 | -1.7 | -8.1 | -1.3 | . | 62.6* | -11.9
O=C(NCc1ccccc1)[C@H]1CCCN1C(=O)[C@H]1CCCN1C(=O)c1ccc(OC(F)(F)F)cc1 | . | -2.3 | . | . | . | . | .
CC(C)(C)S(=O)(=O)N1C[C@H]2CC(=O)C(CCO)=C2[C@@H]1CCO | . | -1.4 | . | . | . | . | .
COC(=O)c1ccc(Cn2nnc3c(=O)[nH]c(C4CCCN(S(=O)(=O)c5ccccc5Cl)C4)nc32)cc1 (stereo not given) | 1.9 | 0.8 | 6.7 | -11.2 | . | 57.3* | -8.0

Screening results as filed in PubChem BioAssay.
